{"source": "PubChem BioAssay AID1650", "about": "(Southern Research Specialized Biocontainment Screening …, 2009)", "note": "Potency and affinity values are given separately. Active and inactive are the calls of the source. Where a call stands in place of a potency, no number is given. How the calls were made is not given here.", "data": [{"experiment": "host cell cytotoxicity of antiviral hits, dose response, cytotoxicity control for West Nile virus antiviral project, secondary assay (AID 1650)", "conditions": "Mammalian host cell viability, cytotoxicity counter-screen; series mostly up to 10 µM", "values": [{"smiles": "Cn1cnc([N+](=O)[O-])c1Oc1cccc2ccccc12", "outcome": "inactive"}, {"smiles": "COc1ccc(CCNC(=O)COc2ccc(S(=O)(=O)NCC(C)C)cc2Cl)cc1OC", "outcome": "inactive"}, {"smiles": "O=C(CCN1C(=O)/C(=C\\c2ccccc2Cl)SC1=S)N1CCN(c2ccccc2)CC1", "outcome": "inactive"}, {"smiles": "CCN1CCN(CCCNC(=O)C2CCCN(c3nc4c(C)cc(C)cc4s3)C2)CC1", "note": "(stereo not given)", "outcome": "inactive"}, {"smiles": "O=C(Nc1ccc2nc3n(c(=O)c2c1)CCCC3)c1cc([N+](=O)[O-])ccc1F", "outcome": "inactive"}, {"smiles": "Cn1cc(CN2CCCC(C(=O)Nc3ccc(-c4cccc(F)c4)cc3)C2)cn1", "note": "(stereo not given)", "outcome": "inactive"}, {"smiles": "Cc1cc(C)cc(SCc2noc(C(=O)NCCCN3CCOCC3)c2C(=O)NCCCN2CCOCC2)c1", "outcome": "inactive"}, {"smiles": "CCOc1ccc(NC(=O)c2c(NC(=O)CN3CCN(C)CC3)sc3c2CCC3)cc1", "outcome": "inactive"}, {"smiles": "COC(=O)c1ccc(/C=C2/SC(=S)N(CCCC(=O)Nc3ccc(O)cc3)C2=O)cc1", "outcome": "inactive"}, {"smiles": "CSc1cccc(NC(=S)N(CCCN2CCCC2)Cc2cccn2Cc2ccc(Cl)cc2)c1", "outcome": "inactive"}, {"smiles": "COc1cc2cc(CN(CCc3ccccc3C)C(=S)NCCCN(C)C)c(=O)[nH]c2cc1OC", "outcome": "inactive"}, {"smiles": "CCN(CC)S(=O)(=O)c1cc(C(=O)Nc2cc(Cl)ccc2N2CCN(C)CC2)ccc1Cl", "outcome": "inactive"}, {"smiles": "COCCN1CCCC(CNCc2cn(C)nc2-c2ccc(Oc3ccccc3)cc2)C1", "note": "(stereo not given)", "outcome": "inactive"}, {"smiles": "CC(=O)N[C@@H](C)C(=O)N1CCC(n2nccc2NC(=O)CCCc2ccccc2)CC1", "outcome": "inactive"}, {"smiles": "O=C(NC1CCCCC1)C(c1ccc(Cl)cc1)N(C(=O)c1ccccn1)c1cccnc1", "note": "(stereo not given)", "outcome": "inactive"}]}]}
